# PubChem BioAssay (NCATS)
# Inconclusive results are not listed. Entries that show only a call come without a potency. The source made the active and inactive calls. The call rests on the fitted dose curve; in most records, active means well fitted inhibition curve with a large enough effect; inconclusive means small, poorly fitted or top-dose-only effect; inactive means flat fitted curve, though single readings scatter.
# System: NIH3T3
# Assay: qHTS assay to identify novel small-molecules to repurpose for Merkel cell carcinoma treatment (AID 1296009); further: nearly all actives have a fitted effect of over 60% in size
# Conditions: MCC and control cell lines, CellTiter-Glo viability, 72 h; series mostly up to 44.8 µM
# Source text: MCC is a rare and aggressive neuroendocrine skin cancer with limited treatment options. Approximately 80% of MCCs have the Merkel cell polyomavirus (MCPyV) DNA integrated into the host genome (virus-positive: VP-MCC) and viral oncogenes drive oncogenesis. The remaining MCCs are virus-negative (VN-MCC) and are caused by UV mutagenesis. To identify novel treatments for VP-MCC and/or VN-MCC we screened three VP-MCC cell lines (WAGA, MKL-1, MKL-2), three VN-MCC cell lines (MCC-13, MCC-26, UISO), and four immortalized, non-transformed control cell lines (HaCaT, HEK293T, CRL7250, NIH-3T3) against ~2,400 compounds in the NCGC Pharmaceutical Collection (NPC) and ~1,900 compounds in the Mechanism Interrogation PlatE (MiPE). Using cell viability as a readout (CellTiter-Glo assay) we found both overlapping and distinct drugs that can be repurposed for the treatment of VP-MCC and VN-MCC.
# A high-throughput screen was conducted in 1536-well white flat bottom plates (Corning) on a Kalypsys robotic system. Cell lines WAGA, MKL-1, MKL-2, MCC-13, MCC-26, UISO, HaCaT, HEK293T, CRL7250, and NIH-3T3 were screened against 2 small molecule annotated drug libraries NPC and MIPE in dose response (8 and 11 pt. respectively) measuring cell viability after 72 hours of incubation. […] A 1,536 pintool (Kalypsys) was used to transfer 23 nL of compound in DMSO to the 1,536-well assay plates. After 72 hr incubation at 37 degree celsius, 2.5 uL of CellTiter-Glo (Promega) was dispensed into each well using a BiorapTR. Plates were incubated at room temperature for 10 min, transferred to a ViewLux (PerkinElmer) and the luminescence was recorded using an exposure time of 2 seconds. Relative luminescence units (RLUs) were normalized to in-plate controls (no cells as a positive (cytotoxicity) control, DMSO as negative control) and the normalized data was processed using NCATS in-house software.
# Potency means the concentration at half of the fitted maximal effect.
SMILES,outcome,Potency
CCCCCCCOc1cc2c(cc1/C(C)=C/c1ccc(C(=O)O)cc1)C(C)(C)CCS2(=O)=O,inactive,
CCCn1cc2c(nc(NC(=O)Nc3ccc(OC)cc3)n3nc(-c4ccco4)nc23)n1,inactive,
Cc1cc(C)c(S(=O)(=O)n2cc(C)cc2C)c(C)c1,inactive,
CN1CCN(C2=Nc3ccccc3Nc3ccc(OS(=O)(=O)C(F)(F)F)cc32)CC1,inactive,
COc1ccccc1N1CCN(c2ncnc3n[nH]c(Br)c23)CC1,inactive,
CCOc1ccc(CCNC(=O)c2cc3sc(Cl)cc3n2C)cc1OCC,inactive,
O=C(Nc1ccn(Cc2ccc(O)cc2C(F)(F)F)n1)c1c(F)cccc1F,inactive,
COC1CC(O[C@H]2CC[C@]3(C)C4CC[C@@]5(C)C(=O)[C@]4(CC[C@@H]3C2)CC[C@@H]5C2=CC(=O)OC2)OC(C)C1OC1OC(COC2OC(CO)C(O)C(O)C2O)C(O)C(O)C1O (stereo not given in full),inactive [at 9.27 µM],
Cn1cc(C2=C(c3coc4ccccc34)C(=O)NC2=O)c2cc(Br)ccc21,inactive,
C=C[C@H](/C=C\c1ccc(O)cc1)c1ccc(O)cc1,inactive,
Cc1cc(NC(=O)NCCN2CCC(O)(Cc3ccccc3)CC2)c2ccccc2n1,inactive,
O=C1Cc2c([nH]c3ccc(Br)cc23)-c2ncccc2N1,inactive,
CC#C[C@@H](CC(=O)O)c1ccc(OCc2ccc(CN3CCC4(C=Cc5ccccc54)CC3)s2)cc1,inactive,
O=C(NCCN1CCC(n2c(=O)[nH]c3ccccc32)CC1)c1cc2cc(F)ccc2[nH]1,inactive,
C=C1C(=O)OC2C1CCC1(C)C(O)CC=C(C)C21 (stereo not given),inactive,
Cc1nnc(-c2ccc(-c3ccc(C(=O)Nc4ccc(O)c(N5CCN(C)CC5)c4)cc3)c(C)c2)o1,inactive,
COc1ccc2cc(-c3cc(-c4cc(Cl)cc(Cl)c4)nn3C(C)c3ccc(C(=O)NCCC(=O)O)cc3)ccc2c1 (stereo not given),inactive,
CC(=O)NCc1cccc(OC[C@@H](O)CNCCc2ccc(NS(=O)(=O)c3ccccc3)cc2)c1,inactive,
CCC(C)C(=O)O[C@H]1[C@@H](OC(=O)c2ccoc2)C[C@](C)(O)[C@]23OC(C)(C)[C@H](C[C@H](OC(=O)c4ccoc4)[C@]12COC(C)=O)[C@H]3OC(C)=O (stereo not given in full),inactive [at 17.4 µM],
CC(C)(O)/C=C/C(=O)[C@](C)(O)[C@H]1[C@H](O)C[C@@]2(C)[C@@H]3CC=C4[C@@H](C[C@H](O[C@@H]5O[C@H](CO)[C@@H](O)[C@H](O)[C@H]5O)C(=O)C4(C)C)[C@]3(C)C(=O)C[C@]12C,inactive [at 17.4 µM],

SMILES,outcome,Potency
CCCc1cc(C)n(C)c(=O)c1CN(C)C(=O)c1cc(-c2ccc(N3CCN(C(C)C)CC3)nc2)cc2c1cnn2C(C)C,inactive,
COc1cc(F)c(C(C)C)cc1-c1ccc(C(F)(F)F)cc1CN1C(=O)OC(c2cc(C(F)(F)F)cc(C(F)(F)F)c2)C1C (stereo not given),inactive,
C=C1CCN([C@H](C)[C@](O)(Cn2cncn2)c2ccc(F)cc2F)CC1,inactive,
CCn1c(-c2nonc2N)nc2c(C#CCO)ncc(OCCCN)c21,inactive,
Cc1cc(OCCCS(C)(=O)=O)cc(C)c1-c1cccc(COc2ccc3c(c2)OCC3CC(=O)O)c1 (stereo not given),inactive,
COC(=O)CC(O)CC(O)/C=C/c1c(C)ccc2c1C(OC(C)=O)CC(C)C2 (stereo not given),inactive,
C[C@@H]1CN(CC(=O)N2CC(C)(C)c3ncc(Cc4ccc(F)cc4)cc32)[C@@H](CN2CCOC[C@H]2C)CN1,inactive,
CC[C@@H](C)Nc1cc(C(=O)NC2CC3CC[C@@H](C2)N3c2ccc(C(=O)C3CC3)cn2)c(C)cc1C(N)=O (stereo not given in full),,0.184 µM (active)
O=C(c1ccccn1)N(Cc1cccs1)C1(C(=O)NC2CCCCC2)CCCCC1,inactive,
C[C@@]12C(=O)N(c3ccc(C(=O)Nc4cccc5cccnc45)cc3)C(=O)[C@@H]1[C@@H]1C=C[C@H]2C1,inactive,
O=C(/C=C/c1ccccc1O)O[C@@H]1O[C@H](CO)[C@@H](O)[C@H](O)[C@H]1O,inactive,
C1=Cc2ccccc2C(=C2CCN(CCCCc3nn[nH]n3)CC2)c2ccccc21,inactive,
CN(C)C(CCOc1cccc2ccccc12)c1ccccc1 (stereo not given),inactive,
CCn1c(=O)n([C@H]2CCCN(c3nccc(-c4cc5ccccc5o4)n3)C2)c2ccccc21,inactive,
CN(C)CCOc1cc(NS(=O)(=O)c2c(Cl)cc(C(F)(F)F)cc2Cl)ccc1Cl,inactive,
CC(C)c1cc(-c2ccc(F)c3ccccc23)nc(N)n1,inactive,
Cc1cc(C(=O)Cn2cc(C#N)ccc2=O)c(C)n1Cc1ccccc1,inactive,
C=C1CCCC2(C)CCC(C(C)(C)OC3OC(C)C(O)C(O)C3OC(=O)/C(C)=C\C)CC12 (stereo not given),inactive [at 17.4 µM],
C=CC(C)(C)c1[nH]c2ccccc2c1C[C@@H]1NC(=O)[C@H](C)NC1=O,inactive,
CCCN(CCc1ccsc1)C1CCc2c(O)cccc2C1 (stereo not given),inactive,
